Hit rate of the full screen: of about 17,000 compounds, about 260 (1.5%) were called active.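 How the source made its calls: active means spot fluorescence over background with P-value below 7% in all four replicate spots, showing protein binding; inactive means the rest.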 The entries come from a sample that favours actives as a whole.
Each compound was assayed against Myc proto-oncogene protein (Homo sapiens) (UniProt P01106) (assay: small molecules binding His-tagged c-Myc – biochemical, small molecule microarray, anti-His fluorescence, primary screen (AID 624141)).
Chain of Myc proto-oncogene protein (Homo sapiens) (P01106 whole entry, looked up): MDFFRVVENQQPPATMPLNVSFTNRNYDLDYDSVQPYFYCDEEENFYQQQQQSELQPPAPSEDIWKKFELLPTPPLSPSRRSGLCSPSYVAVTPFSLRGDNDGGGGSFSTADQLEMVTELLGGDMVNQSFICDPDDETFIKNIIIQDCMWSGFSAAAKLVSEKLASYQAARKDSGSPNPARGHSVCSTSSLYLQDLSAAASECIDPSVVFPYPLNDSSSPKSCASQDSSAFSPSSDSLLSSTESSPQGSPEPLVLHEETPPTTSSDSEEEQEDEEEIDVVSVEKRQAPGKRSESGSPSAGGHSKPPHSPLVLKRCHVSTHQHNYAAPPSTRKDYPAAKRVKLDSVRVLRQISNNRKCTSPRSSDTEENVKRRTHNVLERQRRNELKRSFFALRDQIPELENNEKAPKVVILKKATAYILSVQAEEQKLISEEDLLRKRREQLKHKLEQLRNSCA

outcome, active:
O=C(C1=C[C@H](c2csc3ccccc23)C[C@H](OCc2ccc(CO)cc2)O1)N1CCCCC1
CCc1ccc2c(c1)c1nc3ccccc3nc1n2CC(=O)OC
Cc1cc(C)cc(Oc2c(C(F)(F)F)oc3cc(OCC(=O)O)ccc3c2=O)c1
Cc1noc(C)c1S(=O)(=O)Nc1ccc2c(c1)C(=O)N([C@@H](C)CO)C[C@@H](C)[C@H](CN(C)C(=O)NC(C)C)OCCCC[C@@H](C)O2
C[C@H](CO)N1C[C@H](C)[C@H](CN(C)C(=O)CCC(F)(F)F)OCCCC[C@H](C)Oc2ccc(NS(C)(=O)=O)cc2C1=O
COc1ccc(C#Cc2ccc3c(c2)[C@]2(C(=O)N3)[C@H](c3ccccc3OCCO)N3[C@H](c4ccccc4)[C@H](c4ccccc4)OC(=O)[C@H]3[C@@H]2C(=O)N2CCCCCCC2)cc1
CCCCCc1ccc(/C=C/C(=O)Nc2ccccc2C(=O)O)cc1
O=c1c2ccccc2[nH]c(=S)n1CCN1CCC(=C(c2ccc(F)cc2)c2ccc(F)cc2)CC1

outcome, inactive:
C[C@H](CO)N1C[C@H](C)[C@H](CN(C)Cc2ccc(C(=O)O)cc2)Oc2ccc(NC(=O)NC3CCCCC3)cc2C1=O
C[C@@H]1CCCCO[C@@H](CN(C)C(=O)c2ccccc2)[C@@H](C)CN([C@@H](C)CO)C(=O)c2cc(NS(=O)(=O)c3ccccc3)ccc2O1
C[C@@H]1CN([C@@H](C)CO)C(=O)c2cc(NC(=O)Nc3cccc4ccccc34)ccc2O[C@@H]1CN(C)Cc1ccc(-c2ccccc2)cc1
O=C1O[C@@H](c2ccccc2)[C@@H](c2ccccc2)N2[C@@H](c3ccc(O)cc3)[C@]3(C(=O)Nc4ccccc43)[C@@H](C(=O)O)[C@H]12
CC(=O)Nc1sccc1C(=O)NCc1ccco1
O=C(NCc1ccco1)c1nc2ncccn2n1
CN(CC(=O)O)S(=O)(=O)c1ccc(F)c2ccccc12
C[C@@H]1CN([C@@H](C)CO)C(=O)Cc2cc(NC(=O)CCN3CCOCC3)ccc2O[C@H]1CN(C)S(=O)(=O)c1ccccc1
Cn1c(SCc2nc3ccccc3c(=O)[nH]2)nnc1-c1cc2ccccc2o1
CNC[C@@H]1Oc2c(NC(=O)Nc3ccccc3)cccc2C(=O)N([C@@H](C)CO)C[C@@H]1C
C[C@@H]1CN([C@@H](C)CO)C(=O)Cc2cc(NC(=O)CCN3CCOCC3)ccc2O[C@@H]1CN(C)C(=O)Nc1cccc2ccccc12
OC[C@@]1(O)CO[C@H](OC[C@H]2O[C@@H](OC(CCCCc3ccc(O)cc3)CCc3ccc(O)cc3)[C@H](O[C@H]3OC[C@](O)(CO)[C@H]3O)[C@@H](O)[C@@H]2O)[C@@H]1O (stereo not given in full)
C[C@@H]1CCCCO[C@@H](CN(C)C(=O)Nc2ccccc2)[C@@H](C)CN([C@H](C)CO)C(=O)c2cc(NC(=O)Nc3ccc(F)cc3)ccc2O1
C[C@H](CO)N1C[C@H](C)[C@H](CN(C)C)Oc2ccc(NC(=O)Nc3ccc(F)cc3)cc2CC1=O
CC(C)NC(=O)Nc1ccc2c(c1)C(=O)N([C@H](C)CO)C[C@@H](C)[C@@H](CN(C)C(=O)c1ccncc1)OCCCC[C@H](C)O2
C[C@H](CO)N1C[C@H](C)[C@@H](CN(C)S(=O)(=O)c2ccc(Oc3ccccc3)cc2)OCc2cn(nn2)CCCC1=O
C[C@H]1CN([C@@H](C)CO)C(=O)c2cc(NC(=O)Cn3cnnn3)ccc2O[C@H]1CN(C)C(=O)NC1CCCCC1
COCCOC(=O)N1C(=O)[C@@]2(c3cc(C#CCNC(N)=O)ccc31)[C@H](C(=O)N1CCN(c3ncccn3)CC1)[C@H]1C(=O)O[C@H](c3ccccc3)[C@H](c3ccccc3)N1[C@@H]2c1ccccc1OCCO
C[C@@H]1CCCCO[C@@H](CN(C)C(=O)CCC(F)(F)F)[C@@H](C)CN([C@H](C)CO)C(=O)c2cc(NC(=O)CCC(F)(F)F)ccc2O1
Cc1noc(C)c1NC(=O)N(C)C[C@@H]1Oc2ccc(NC(=O)Nc3ccc4c(c3)OCO4)cc2C(=O)N([C@H](C)CO)C[C@H]1C
COc1ccc(NC(=O)N(C)C[C@@H]2Oc3ccc(NS(C)(=O)=O)cc3C(=O)N([C@@H](C)CO)C[C@@H]2C)cc1
Cn1nnc(NC(=O)COc2ccc(Cl)cc2Cl)n1
O=C1c2ccccc2[C@](Cc2ccccc2I)(C(=O)NCc2ccccc2)[C@H](c2ccc(CO)cc2)N1C1CCCCC1
CC(=O)Nc1ccc(C(=O)CSc2nnc(C)s2)cc1
CNC[C@H]1OCCCC[C@@H](C)Oc2ccc(NC(=O)c3ccccc3)cc2C(=O)N([C@@H](C)CO)C[C@H]1C
O=C(CCCCCCC(=O)NOCc1ccccc1)NO
CN(C)c1nc(N)nc(CSc2ccccn2)n1
NC(=O)NCC#Cc1ccc2c(c1)[C@]1(C(=O)N2)[C@H](C(=O)Nc2nc3ccccc3s2)[C@H]2C(=O)O[C@H](c3ccccc3)[C@H](c3ccccc3)N2[C@@H]1c1ccc(OCCO)cc1
O=C(O)CCC(=O)Nc1ccc(-c2nc3ccccc3o2)cc1
C=CCOC(=O)[C@H]1[C@@H]2C(=O)O[C@@H](c3ccccc3)[C@@H](c3ccccc3)N2[C@@H](c2ccc(OCCOC(=O)[C@H]3C[C@H]4C(=O)NCC(=O)N4[C@H]3c3ccc(O)cc3)cc2)[C@]12C(=O)Nc1ccccc12
C[C@@H]1CN([C@@H](C)CO)C(=O)CCCn2cc(nn2)CO[C@@H]1CN(C)C(=O)C1CCCCC1
C[C@@H]1CCCCO[C@H](CN(C)C(=O)CCC(F)(F)F)[C@@H](C)CN([C@@H](C)CO)C(=O)c2cc(NC(=O)c3ccncc3)ccc2O1
Cc1noc(C)c1NC(=O)Nc1cccc2c1O[C@@H](CN(C)Cc1ccc3c(c1)OCO3)[C@@H](C)CN([C@@H](C)CO)C2=O
C[C@@H]1CN([C@H](C)CO)C(=O)c2cc(N(C)C)ccc2O[C@@H]1CN(C)S(=O)(=O)c1cn(C)cn1
C[C@H]1CCCCO[C@@H](CN(C)C(=O)c2ccccc2)[C@@H](C)CN([C@@H](C)CO)C(=O)c2cc(NS(=O)(=O)c3ccccc3)ccc2O1
CCOC(=O)c1ccc(COC(=O)c2cc(=O)[nH]c3ccccc23)o1
CC1=CCC(C(C)(C)O[C@@H]2O[C@H](COC(=O)c3cc(O)c(O)c(O)c3)[C@@H](O)[C@H](O)[C@H]2O)CC1 (stereo not given in full)
C[C@@H]1CN([C@H](C)CO)C(=O)c2cccc(NC(=O)Nc3ccccc3)c2O[C@@H]1CN(C)C(=O)NC1CCCCC1
Cc1noc(C)c1S(=O)(=O)Nc1ccc2c(c1)C(=O)N([C@H](C)CO)C[C@@H](C)[C@H](CN(C)C(=O)NC(C)C)OCCCC[C@@H](C)O2
C[C@H](CO)N1C[C@H](C)[C@H](CN(C)C(=O)Nc2ccc(C(F)(F)F)cc2)Oc2ccc(NC(=O)Nc3ccccc3)cc2C1=O
C[C@@H]1CCCCO[C@H](CN(C)Cc2ccncc2)[C@@H](C)CN([C@H](C)CO)C(=O)c2cc(NS(C)(=O)=O)ccc2O1
C[C@@H]1CN([C@H](C)CO)C(=O)c2cccc(NC(=O)Nc3ccc4c(c3)OCO4)c2O[C@H]1CN(C)S(=O)(=O)c1ccccc1
Cc1noc(C)c1S(=O)(=O)Nc1ccc2c(c1)C(=O)N([C@H](C)CO)C[C@H](C)[C@@H](CN(C)C(=O)CCC(F)(F)F)OCCCC[C@H](C)O2
C[C@H]1CN([C@@H](C)CO)C(=O)Cc2cc(N(C)C)ccc2O[C@@H]1CN(C)S(=O)(=O)c1ccc(F)cc1
C[C@@H]1CN([C@H](C)CO)C(=O)CCCn2nncc2CO[C@@H]1CN(C)Cc1ccc2c(c1)OCCN2C
C/C=C1/[C@H](O[C@@H]2O[C@H](CO)[C@@H](O)[C@H](O)[C@H]2O)OC=C2C(=O)O[C@@H]3C[C@@H](C(C)CO)[C@H](COC(=O)C[C@H]21)[C@H]3C (stereo not given in full)
COC(=O)C(CC#Cc1ccc2c(c1)[C@]1(C(=O)N2)[C@H](c2ccccc2OCCO)N2[C@H](c3ccccc3)[C@H](c3ccccc3)OC(=O)[C@H]2[C@@H]1C(N)=O)C(=O)OC
O=C(C1=C[C@H](c2coc3ccccc3c2=O)C[C@H](OCc2ccc(CO)cc2)O1)N1CCOCC1
COC1OC(O)C(O)C12CC[C@@]1(O2)[C@H](C)C[C@H]2OC(=O)[C@@]3(C)CCC[C@]1(C)C23 (stereo not given in full)
C[C@H](CO)N1C[C@H](C)[C@@H](CN(C)S(=O)(=O)c2cccs2)Oc2ccc(NC(=O)Nc3cccc4ccccc34)cc2CC1=O
C[C@H]1CN([C@@H](C)CO)C(=O)c2cccc(NC(=O)c3cnccn3)c2O[C@H]1CN(C)C(=O)Nc1ccccc1
C[C@@H]1CN([C@H](C)CO)C(=O)c2cc(NC(=O)c3ccncc3)ccc2O[C@@H]1CN(C)C(=O)Nc1ccc(F)cc1
CC(C)NC(=O)N(C)C[C@H]1OCCCC[C@@H](C)Oc2ccc(NS(C)(=O)=O)cc2C(=O)N([C@H](C)CO)C[C@H]1C
Cc1ccc(OCC(=O)Nc2cc(-c3nc4cc(C)c(C)cc4o3)ccc2C)cc1
Cc1cc(C(=O)c2ccccc2)ccc1OC(=O)COc1ccccc1[N+](=O)[O-]
CNC[C@@H]1Oc2ccc(NC(=O)CCC(F)(F)F)cc2C(=O)N([C@@H](C)CO)C[C@@H]1C
C[C@@H]1CN([C@H](C)CO)C(=O)Cc2cc(NC(=O)CCN3CCOCC3)ccc2O[C@H]1CN(C)C
COc1cc(O)c2c(=O)c(O[C@@H]3O[C@@H](CO)[C@H](O)[C@H]3O[C@@H]3O[C@@H](C)[C@H](O)[C@@H](O)[C@H]3O)c(-c3ccc(O)cc3)oc2c1
COc1ccc(S(=O)(=O)N(C)C[C@@H]2Oc3ccc(NC(=O)CCC(F)(F)F)cc3C(=O)N([C@@H](C)CO)C[C@H]2C)cc1
C[C@@H]1CCCCO[C@H](CN(C)C(=O)CCC(F)(F)F)[C@H](C)CN([C@H](C)CO)C(=O)c2cc(NS(C)(=O)=O)ccc2O1
Cc1cccc(OCCCC(=O)Nc2sc3c(c2C(N)=O)CCCC3)c1C
COc1ccc(S(=O)(=O)N(C)C[C@@H]2Oc3ccc(NC(=O)Nc4cccc5ccccc45)cc3C(=O)N([C@H](C)CO)C[C@H]2C)cc1

Reference: PubChem BioAssay AID624141 (Broad Institute, 2012)
